Data reported in article PMC5515408, “Sequence-specific DNA binding by MYC/MAX to low-affinity non-E-box motifs”.
Whole data set: some 4,500 sequences, median “log2 normalized fluorescence” near -0.34, cut for the highest 2% near 3.3. The list comes from a sample in which the highest values are over-represented; it also holds similar and randomly drawn sequences.

molecular target: MAX:MAX (p21) (human, UniProt P61244-2 1-151); assay: protein-binding microarray (anti-MAX antibody); PBM: 15 mM Tris-HCl pH 7.5, 100 mM KCl, 0.075% NP40, 7.5 mM beta-mercaptoethanol, 375 ng/ul BSA, 8 ng/ul poly(dA-dT):(dA-dT), 550 ng complex, 60 min, room tempe; high values mean tight binding; conditions: protein: recombinant; tags: 6xHis; chain copies: 2; label: 3' end of printed strand (linker) attached to glass slide; dsDNA, one strand shown
Sequence (P61244 other isoform, or with tags, fused parts or gaps): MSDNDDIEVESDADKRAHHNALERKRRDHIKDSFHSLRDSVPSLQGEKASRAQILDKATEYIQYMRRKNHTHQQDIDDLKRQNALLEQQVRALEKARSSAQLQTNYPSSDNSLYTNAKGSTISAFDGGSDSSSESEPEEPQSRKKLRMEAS
Method in brief: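 A custom Agilent glass array held ~5000 unique 12-nt sequences in triplicate spots, made double-stranded by primer extension. His-tagged human MYC:MAX or MAX:MAX dimers (550 ng, produced in E. coli) were applied for 60 min at room temperature in Tris-KCl buffer, pH 7.5, with NP40, BSA and poly(dA-dT) competitor. Anti-MAX and secondary antibodies detected bound protein, with scanning at 543 nm, and binding is given as log2 normalized fluorescence.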

| Sequence | binding signal |
| --- | --- |
| CCGGCTTACACATGCTATTAATAGCTAAGATTACTATATCGACG | 3.23 log2 normalized fluorescence |
| CCGGCTGACATTTGGTGTTAATAGCTAAGATTACTATATCGACG | -0.316 log2 normalized fluorescence |
| CCGGCTGAAGAACCGTATTAATAGCTAAGATTACTATATCGACG | -0.66 log2 normalized fluorescence |
| CCGGCTATCACGTGGTATTAATAGCTAAGATTACTATATCGACG | 3.15 log2 normalized fluorescence |
| CCGGCTGACCCATGGTTTTAATAGCTAAGATTACTATATCGACG | 2 log2 normalized fluorescence |
| CCGGCTCTCACGTGGTATTAATAGCTAAGATTACTATATCGACG | 3.5 log2 normalized fluorescence |
| CCGGCTGAACTACCGTATTAATAGCTAAGATTACTATATCGACG | -0.334 log2 normalized fluorescence |
| CCGGCTTAAACGTGTTATTAATAGCTAAGATTACTATATCGACG | 2.7 log2 normalized fluorescence |
| CCGGCTGACACATGGTTTTAATAGCTAAGATTACTATATCGACG | 3.37 log2 normalized fluorescence |
| CCGGCGTACACGTGGTCTTAATAGCTAAGATTACTATATCGACG | 3.35 log2 normalized fluorescence |
| CCGGCTGGCACGTCGGATTAATAGCTAAGATTACTATATCGACG | 1.33 log2 normalized fluorescence |
| CCGGCTGCCCCGTGGTATTAATAGCTAAGATTACTATATCGACG | 2.88 log2 normalized fluorescence |
| CCGGCAAACACGTTGTATTAATAGCTAAGATTACTATATCGACG | 3.31 log2 normalized fluorescence |
| CCGGCCGACACGTGTTATTAATAGCTAAGATTACTATATCGACG | 3.4 log2 normalized fluorescence |
| CCGGCCAACACGTGGTATTAATAGCTAAGATTACTATATCGACG | 3.22 log2 normalized fluorescence |
| CCGGCTGACACCGTGTATTAATAGCTAAGATTACTATATCGACG | 1.72 log2 normalized fluorescence |
| CCGGCTAACACGTGATATTAATAGCTAAGATTACTATATCGACG | 3.18 log2 normalized fluorescence |
| CCGGCTGACACGTGGGCTTAATAGCTAAGATTACTATATCGACG | 3.35 log2 normalized fluorescence |
| CCGGCTTACACGTGATATTAATAGCTAAGATTACTATATCGACG | 3.31 log2 normalized fluorescence |
| CCGGCTGACACGTGCCGTTAATAGCTAAGATTACTATATCGACG | 3.41 log2 normalized fluorescence |
| CCGGCTGACACGTGACGTTAATAGCTAAGATTACTATATCGACG | 3.23 log2 normalized fluorescence |
| CCGGCTTACACATGGTATTAATAGCTAAGATTACTATATCGACG | 3.16 log2 normalized fluorescence |
| CCGGCTGATTCAAGGTATTAATAGCTAAGATTACTATATCGACG | -0.736 log2 normalized fluorescence |
| CCGGCTGACACGTAACATTAATAGCTAAGATTACTATATCGACG | 1.37 log2 normalized fluorescence |

| Sequence | binding signal |
| --- | --- |
| CCGGCTTACACGTGGTGTTAATAGCTAAGATTACTATATCGACG | 3.07 log2 normalized fluorescence |
| CCGGCTGACCCGTCGTATTAATAGCTAAGATTACTATATCGACG | -0.382 log2 normalized fluorescence |
| CCGGCTGAGACGTGGTCTTAATAGCTAAGATTACTATATCGACG | 1.44 log2 normalized fluorescence |
| CCGGCAGCCACGTGGTATTAATAGCTAAGATTACTATATCGACG | 3.13 log2 normalized fluorescence |
| CCGGCTGAGGTCTTGTATTAATAGCTAAGATTACTATATCGACG | -0.72 log2 normalized fluorescence |
| CCGGCTGACCACAAGTATTAATAGCTAAGATTACTATATCGACG | 1.12 log2 normalized fluorescence |
| CCGGCTGACACGAGGTATTAATAGCTAAGATTACTATATCGACG | 3.08 log2 normalized fluorescence |
| CCGGCTGACCGCGCGTATTAATAGCTAAGATTACTATATCGACG | 1.24 log2 normalized fluorescence |
| CCGGCTGACACGTGCTGTTAATAGCTAAGATTACTATATCGACG | 3 log2 normalized fluorescence |
| CCGGCTGATTCTCAGTATTAATAGCTAAGATTACTATATCGACG | -0.684 log2 normalized fluorescence |
| CCGGCTGACGCGTGGTTTTAATAGCTAAGATTACTATATCGACG | 3.21 log2 normalized fluorescence |
| CCGGCTGACACGTGTTATTAATAGCTAAGATTACTATATCGACG | 3.29 log2 normalized fluorescence |
| CCGGCTGACGATCTGTATTAATAGCTAAGATTACTATATCGACG | -0.62 log2 normalized fluorescence |
| CCGGCTGACACGTGTAATTAATAGCTAAGATTACTATATCGACG | 3.24 log2 normalized fluorescence |
| CCGGCTGTCACGTGGAATTAATAGCTAAGATTACTATATCGACG | 3.19 log2 normalized fluorescence |
| CCGGCTGACAAGCAGTATTAATAGCTAAGATTACTATATCGACG | -0.299 log2 normalized fluorescence |
| CCGGCTTAATCGTGGTATTAATAGCTAAGATTACTATATCGACG | 1.43 log2 normalized fluorescence |
| CCGGCTGAACAAAGGTATTAATAGCTAAGATTACTATATCGACG | -0.6 log2 normalized fluorescence |
| CCGGCTGACACGTGTGTTTAATAGCTAAGATTACTATATCGACG | 3.37 log2 normalized fluorescence |
| CCGGCTGATCAGAGGTATTAATAGCTAAGATTACTATATCGACG | -0.421 log2 normalized fluorescence |
| CCGGCTGAAACGTGGAATTAATAGCTAAGATTACTATATCGACG | 2.54 log2 normalized fluorescence |
| CCGGCTGAGCATTTGTATTAATAGCTAAGATTACTATATCGACG | -0.22 log2 normalized fluorescence |
| CCGGCTGAACGCTGGTATTAATAGCTAAGATTACTATATCGACG | 0.233 log2 normalized fluorescence |
| CCGGCTCTCACGTGGTCTTAATAGCTAAGATTACTATATCGACG | 3.06 log2 normalized fluorescence |

| Sequence | binding signal |
| --- | --- |
| CCGGCTACGACGTGGTATTAATAGCTAAGATTACTATATCGACG | 2.57 log2 normalized fluorescence |
| CCGGCTGACACGTGAGGTTAATAGCTAAGATTACTATATCGACG | 3.37 log2 normalized fluorescence |
| CCGGCTGATCGTGTGTATTAATAGCTAAGATTACTATATCGACG | 1.12 log2 normalized fluorescence |
| CCGGCCACCACGTGGTATTAATAGCTAAGATTACTATATCGACG | 3.24 log2 normalized fluorescence |
| CCGGCTGAGTCGAGGTATTAATAGCTAAGATTACTATATCGACG | -0.576 log2 normalized fluorescence |
| CCGGCTATTACGTGGTATTAATAGCTAAGATTACTATATCGACG | 1.27 log2 normalized fluorescence |
| CCGGCTGATTCGATGTATTAATAGCTAAGATTACTATATCGACG | -0.732 log2 normalized fluorescence |
| CCGGCAGACACGTGATATTAATAGCTAAGATTACTATATCGACG | 3.29 log2 normalized fluorescence |
| CCGGCTGACACGTGGATTTAATAGCTAAGATTACTATATCGACG | 3.24 log2 normalized fluorescence |
| CCGGCTGAACGCCTGTATTAATAGCTAAGATTACTATATCGACG | 0.727 log2 normalized fluorescence |
| CCGGCTTTCACATGGTATTAATAGCTAAGATTACTATATCGACG | 3.34 log2 normalized fluorescence |
| CCGGCCGACACCTGTTATTAATAGCTAAGATTACTATATCGACG | 2.63 log2 normalized fluorescence |
| CCGGCCGACGCGTGGTATTAATAGCTAAGATTACTATATCGACG | 3.33 log2 normalized fluorescence |
| CCGGCTAACACGTGGAATTAATAGCTAAGATTACTATATCGACG | 3.35 log2 normalized fluorescence |
| CCGGCTGACAAAGTGTATTAATAGCTAAGATTACTATATCGACG | -0.349 log2 normalized fluorescence |
| CCGGCTGACCATCTGTATTAATAGCTAAGATTACTATATCGACG | 1.1 log2 normalized fluorescence |
| CCGGCTGACACACGTTATTAATAGCTAAGATTACTATATCGACG | 2.37 log2 normalized fluorescence |
| CCGGCTTGCACGTGGTTTTAATAGCTAAGATTACTATATCGACG | 3.23 log2 normalized fluorescence |
| CCGGCTGAGACACGGTATTAATAGCTAAGATTACTATATCGACG | 0.481 log2 normalized fluorescence |
| CCGGCCCACACGTGGTATTAATAGCTAAGATTACTATATCGACG | 2.95 log2 normalized fluorescence |
| CCGGCGGACACGTGTGATTAATAGCTAAGATTACTATATCGACG | 3.15 log2 normalized fluorescence |
| CCGGCGGACGCGTGGTATTAATAGCTAAGATTACTATATCGACG | 3.14 log2 normalized fluorescence |
